In PubChem BioAssay (NCI):
Compounds without any hit were thinned out: in the full panel of roughly 83,000, 20% have a hit.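 How to read the values: 0–100, growth inhibition (40 = 60% inhibited); 0, no net growth; -100 to 0, cell death (-40 = 40% of starting cells died; -100 = all dead).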 A number with no mark means an inactive call. Activity calls are given as the source filed them.

tested on: HOP-92 NSCLC; test: NCI-60 one-dose screen, 48 h (100 = growth as untreated, 0 = no growth, -100 = all killed); settings: 10 µM unless noted
Protocol: Growth inhibition of the HOP-92 human Non-Small Cell Lung tumor cell line is measured as a screen for anti-cancer activity. Cells are grown in 96 well plates and exposed to the test compound for 48 hours. Compounds are tested at a single concentration, which is 10^-5 M for most compounds. The reported endpoint is percent growth (GI% or GIPRCNT), where numbers from 0 - 100% represent growth inhibition, and numbers from -100% - 0 represent cell death. For example, a value of 40 represents 60% growth inhibition. A value of 0 means no net growth occurred over the course of the experiment. A value of -40 indicates 40% of cells at the beginning of the experiment died by the end of the experiment. A value of -100 means all cells are dead at the end of the experiment.
NCI-60 Human Tumor Cell Lines Screen was performed using the standard one-dose NCI protocol, which is described in more detail at https://dtp.cancer.gov/discovery_development/nci-60/default.htm.
Compounds with GIPRCNT values below 10 were considered active. Activity score was based on GIPRCNT using the following formula: […]
Score is 0 for GIPRCNT values of 100 or above, 50 for GIPRCNT values of 0, and 100 for GIPRCNT values of -100.

Structure (SMILES)	growth
Cc1nccc2c3ccc(OCc4cn(-c5ccc(Br)cc5)nn4)cc3n(CCCc3ccccc3)c12	99.7%
O=C(Cn1c2ccccc2c2ccncc21)N/N=C\c1ccc2ccccc2c1	-7.39% (active)
O=S1(=O)N(CCNc2nccc(-c3c(-c4cccc(O)c4)nc4sccn34)n2)CCN1Cc1ccccc1	119%
Nc1nc(-c2cc3c(cc2Cl)NC(=O)/C3=C/c2ccccc2)cs1	81.2%
COC(=O)c1ccc(NC(N)=NCC(C)(C)COc2ccc(C(F)(F)F)cc2)nc1	47.1%
COc1ccc(-c2cc(-c3nnc(SC/C(=N\O)c4ccccc4)n3-c3ccccc3)c3ccccc3n2)cc1	94.8%
CC(C)CNCC(O)COc1ccc(C(C)(C)c2ccc(OCC(O)CNCC(C)C)cc2)cc1 (stereo not given)	20.2%
Nc1ncc(-c2ccc3ncnc(Nc4cncc(Cl)c4)c3c2)cn1	-0.664% (active)
CCC1(C(N)=O)CC2C=CC1CC2 (stereo not given)	94.1%
O=C(Nc1ccc(-n2ccc3c(NC(=O)c4ccccc4)nccc32)cc1)c1ccc(Cl)c(C(F)(F)F)c1	46.5%
Cc1ccc2c(C3C(C#N)=C(N)Oc4cc5ccccc5cc43)cc(=O)oc2c1 (stereo not given)	75.7%
C=C(C)[C@@H]1C/C=C(\COC(=O)[C@H](OC(C)=O)C(NC(=O)c2ccccc2)c2ccccc2)CC[C@H]2O[C@]2(C)CC/C=C(\C)CC1 (stereo not given in full)	13.3% [5 µM]
COc1cc(/C=C/C(=O)c2ccc(Oc3ncnc4ccccc34)cc2)cc(OC)c1OC	109%
O=C(NCCNc1nccc(-c2c(-c3cccc(O)c3)nc3sccn23)n1)Nc1cccc(C(F)(F)F)c1	54.5%
CC(=O)c1ccc2c(c1)C1C=CCC1[C@H](c1cc3c(cc1Br)OCO3)N2 (stereo not given in full)	16%
C=C1C(=O)O[C@H]2[C@H]1CC/C(COC(=O)c1ccc(C#N)cc1)=C\CC[C@@]1(C)O[C@@H]21	-35.8% (active)
COc1ccc(-c2nnc(SCC(=O)Nc3ccc(C(=O)/C=C/c4ccc(OC)c(OC)c4)cc3)o2)cc1	81.3%
C=C1C(=O)O[C@H]2[C@H]1CC/C(COC(=O)OC/C1=C/CC[C@@]3(C)O[C@H]3[C@H]3OC(=O)[C@@H](CN(C)C)[C@@H]3CC1)=C\CC[C@@]1(C)O[C@@H]21	-51.8% (active)
C=C1C(=O)O[C@H]2[C@H]1CC/C(COC(=O)c1ccc3ccccc3c1)=C\CC[C@@]1(C)O[C@@H]21	-73.3% (active)
CCN(CC)C(=O)C1CCN(C(=O)c2ccccc2)CC1	98.8%

Structure (SMILES)	growth
C=CCn1c(SCC(=O)Nc2ccc(C(=O)/C=C/c3cc(OC)c(OC)c(OC)c3)cc2)nnc1-c1ccc(OC)cc1	21.3%
CN(C)c1ccc(/C=N/n2c(-c3cc(F)c(Cl)cc3Cl)nn(CN3CCOCC3)c2=S)cc1	75.2%
COc1ccc(/C=C2/C(=O)Nc3cc(Cl)c(-c4csc(N)n4)cc32)cc1	43.1%
Nc1ncnc2c1c(-c1ccc(Oc3ccccc3)cc1)nn2C[C@H]1SSC[C@@H]1O	-2.99% (active)
COc1cc(/C=C2/Oc3cc4occc4c(OC)c3C2=O)ccc1OCC(=O)Nc1ccncc1	97.4%
CC/C(=C(\CC)c1ccc(OCCN(CC)CC)cc1)c1ccc(OCCN(CC)CC)cc1	-10.2% (active)
CC(C)CNCC(=O)Nc1ccc(Cc2ccc(NC(=O)CNCC(C)C)cc2)cc1	38.4%
COc1ccc(C(=O)Cn2cnc3c(Nc4cc(C(=O)Nc5ccc(N6CCN(CCO)CC6)cc5)ccc4C)ncnc32)cc1	121%
COc1ccc(/C=C/C(=O)c2ccc(NC(=O)CSc3nnc(-c4cc(OC)c(OC)c(OC)c4)o3)cc2)cc1	-55.4% (active)
CCOC(=O)c1[nH]c(-c2ccc(Cl)cc2)cc1-c1cccnc1	17%
CC(C)Cn1cnc2c3ccccc3nc(NCn3nc(-c4cc(Cl)cc(Cl)c4Cl)oc3=S)c21	50.7%
COc1ccc2c(c1)C(=O)/C(=C/c1cccc(OCC(=O)c3ccccc3)c1)O2	-58.8% (active)
NC(=NCCCOc1ccc(F)cc1)Nc1ccc(Cl)c(Cl)c1	16.5%
COc1cc(C(=O)NNC(=O)c2ccccc2C(=O)O)cc(OC)c1OC	55.3%
Cc1cccc(Cc2cnc(NC(=O)CCc3ccc(C)o3)s2)c1	64.9%
CC(=O)CC/C=C(\C)[C@H](O)[C@H](C)C(=O)O[C@H]1C[C@H](C)C=C2C=C[C@@]3(C)O[C@@H](O)CC(=O)[C@]3(C)[C@H]21	-32.5% (active)
COc1ccc(-c2nn(-c3cccc(Cl)c3)cc2-c2cc(-c3ccc(Br)cc3)[nH]c(=O)c2C#N)cc1	82.1%
C=C1C(=O)O[C@H]2[C@H]1CC/C(C(=O)Nc1ccc(OC)c(C(N)=O)c1O)=C\CC[C@@]1(C)O[C@@H]21	26.4%
CS(=O)(=O)OCC(COS(C)(=O)=O)C(c1ccccc1)c1ccccc1	85.2%
O=C(O)c1cccc(S(=O)(=O)c2ccccc2)c1	82.8%
